Test results: PubChem BioAssay (NCATS)
Inconclusive results are not listed. Entries that show only a call come without a potency. Active and inactive are the calls of the source. Calls come from the whole dose curve; as a rule, active = well fitted curve in the direction sought with a large enough effect; inconclusive = small, poorly fitted or top-dose-only effect, or another doubt; inactive = no such curve, though single readings can be large; an effect the other way counts as inactive or inconclusive.

Key:
[1] = system: Zika virus NS2B-NS3 protease; experiment: Primary screen GU AMC qHTS for Zika virus inhibitors (AID 1347154); note: nearly all actives have a fitted effect of over 70% in size; note: potency is the fitted concentration of half-maximal effect
Summary of the method: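 Unlinked Zika NS2B hydrophilic domain–NS3 protease complex at 25 nM in 10 mM Tris-HCl pH 8.0, 0.01% Tween 20, with an AMC peptide substrate. Fluorescence change (340/450 nm) over 15 min at room temperature, normalized to controls, fitted to 4-parameter Hill.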

[2] = qHTS of pediatric cancer cell lines to identify multiple opportunities for drug repurposing: Confirmatory screen for SK-N-SH cells (AID 1347129);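 note: cells exposed to compound for 48 h before viability read; nearly all actives have a fitted effect of over 60% in size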
Summary of the method: (§1)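 Viability after 48 h compound treatment at 37C, 500-1,000 cells/well, read as ATP luminescence with CellTiter-Glo. Primary screens used 11-point (MIPE, 0.78 nM-46 µM) or 8-point (NPC, 0.59 nM-46 µM) final concentrations; follow-up screens used 11-point dilutions.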

[3] = qHTS of pediatric cancer cell lines to identify multiple opportunities for drug repurposing: Confirmatory screen for OHS-50 cells (AID 1347128);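 note: compound exposure lasted 48 h at 37 degrees C; nearly all actives have a fitted effect of over 55% in size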
Summary of the method: as §1

Furin (Homo sapiens) = Furin (Homo sapiens) (UniProt P09958); experiment: Furin counterscreen qHTS for Zika virus inhibitors (AID 1347149); note: potency is the fitted concentration of half-maximal effect; nearly all actives have a fitted effect of over 70% in size
Chain of Furin (Homo sapiens) (P09958 whole entry, looked up): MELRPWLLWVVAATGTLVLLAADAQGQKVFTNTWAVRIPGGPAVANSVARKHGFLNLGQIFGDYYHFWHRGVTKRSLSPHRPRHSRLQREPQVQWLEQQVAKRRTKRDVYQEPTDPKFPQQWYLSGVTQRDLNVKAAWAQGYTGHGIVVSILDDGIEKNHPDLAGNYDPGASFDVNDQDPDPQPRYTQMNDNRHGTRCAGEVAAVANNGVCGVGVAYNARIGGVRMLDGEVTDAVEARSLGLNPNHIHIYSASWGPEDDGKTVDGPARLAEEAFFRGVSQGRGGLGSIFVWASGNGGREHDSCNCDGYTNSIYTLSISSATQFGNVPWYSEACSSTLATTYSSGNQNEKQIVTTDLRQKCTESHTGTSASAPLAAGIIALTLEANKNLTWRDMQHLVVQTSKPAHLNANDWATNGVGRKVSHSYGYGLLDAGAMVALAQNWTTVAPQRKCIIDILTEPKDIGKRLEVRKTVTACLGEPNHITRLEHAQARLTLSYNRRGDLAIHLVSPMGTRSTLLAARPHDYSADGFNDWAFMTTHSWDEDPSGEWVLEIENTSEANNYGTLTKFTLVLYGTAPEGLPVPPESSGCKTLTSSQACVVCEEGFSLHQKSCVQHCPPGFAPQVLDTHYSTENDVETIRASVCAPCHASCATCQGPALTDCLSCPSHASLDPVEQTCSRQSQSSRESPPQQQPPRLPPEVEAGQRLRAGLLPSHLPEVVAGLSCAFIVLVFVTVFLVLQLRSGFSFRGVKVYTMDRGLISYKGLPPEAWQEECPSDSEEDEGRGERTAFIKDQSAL
Summary of the method: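 Fluorogenic cleavage of BOC-RVRR-AMC (2 microM final, Km ~15 µM) was monitored (ex 340, em 450 nm) at 37C after 15 min RT preincubation of 5 nM furin with compounds in HEPES pH 7.0 buffer with CaCl2 and Triton X-100. Percent inhibition was fitted to a 4-parameter Hill curve.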

[4] = system: Zika virus NS2B-NS3 protease (linked construct); experiment: Confirmatory screen NINDS AMC qHTS for Zika virus inhibitors (AID 1347152); conditions: Purified linked NS2B-NS3, AMC substrate fluorescence; note: potency is the fitted concentration of half-maximal effect; nearly all actives have a fitted effect of over 70% in size
Summary of the method: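 Purified NS2B-NS3 protease with NS2B hydrophilic domain linked to NS3 protease domain by flexible linker, 1 nM final in 10 mM Tris-HCl pH 8.0, 0.01% Tween 20. Compounds preincubated 15 min, room temperature; Bz-Nle-KRR-AMC 10 microM (Km 18.3 µM); 15-min fluorescence change, 4-parameter Hill fit.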

[5] = system: Zika virus NS2B-NS3 protease (unlinked complex); experiment: Confirmatory screen GU AMC qHTS for Zika virus inhibitors (AID 1347153); note: nearly all actives have a fitted effect of over 70% in size;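 for potency: enzyme at 25 nM with substrate at 10 µM below its Km of 18.3 µM; potency is the fitted concentration of half-maximal effect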
Summary of the method: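 Noncovalent NS2B hydrophilic domain/NS3 protease complex (25 nM) in 10 mM Tris-HCl pH 8.0, 0.01% Tween 20 was preincubated 15 min at room temperature with compounds. Then 10 µM AMC substrate (Km 18.3 µM) was added; fluorescence was read over 15 min and fitted to a 4-parameter Hill equation.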

[6] = Confirmatory screen NINDS Rhodamine qHTS for Zika virus inhibitors (AID 1347161); note: nearly all actives have a fitted effect of over 60% in size; note: potency is the fitted concentration of half-maximal effect
Summary of the method: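 Purified linked NS2B-NS3 protease (NS2B hydrophilic domain joined to NS3 protease by flexible linker), 25 nM in 10 mM Tris-HCl pH 8.0, 0.01% Tween 20. Compounds titrated, 15 min preincubation at room temperature; 1.5 microM Rhodamine110 substrate, FITC fluorescence change over 15 min.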

**Q.** With `CCN1CC(CCN2CCOCC2)C(c2ccccc2)(c2ccccc2)C1=O` (stereo not drawn) as the compound, how does the Potency [1] read?
**A.** inactive

**Q.** With `O=C(Cn1ccnc1[N+](=O)[O-])NCc1ccccc1` as the compound, how does the outcome [2] read?
**A.** inactive

**Q.** And the Potency [1]?
**A.** inactive

**Q.** With `CC(=O)[C@@]1(O)CC[C@H]2[C@@H]3C[C@H](C)C4=CC(=O)C=C[C@]4(C)[C@@]3(F)[C@@H](O)C[C@@]21C` as the compound, how does the Potency [3] read?
**A.** inactive

**Q.** What about the Potency [1] of the same compound?
**A.** inactive

**Q.** For `CC(C)NC[C@@H](O)COc1ccc(CC(N)=O)cc1`, which Potency [1] is on record?
**A.** inactive

**Q.** For `O=C(Cn1ccnc1[N+](=O)[O-])NCCO`, which Potency [1] is on record?
**A.** inactive

**Q.** With `COc1ccc(C(=O)N2CCN(CC(=O)N3CCOCC3)CC2)cc1` as the compound, how does the Potency [1] read?
**A.** inactive

**Q.** Which Potency [1] does the source give for `CC(=O)NS(=O)(=O)c1ccc(N)cc1` here?
**A.** inactive

**Q.** With `COc1cc(O)cc(O)c1` as the compound, how does the Potency [1] read?
**A.** inactive

**Q.** For `CCCOC(=O)c1ccc(N)cc1`, which Potency [1] is on record?
**A.** inactive

**Q.** For `CC1CCc2cc(F)cc3c(=O)c(C(=O)O)cn1c23` (stereo not drawn), which Potency [1] is on record?
**A.** inactive

**Q.** Which Potency [1] does the source give for `c1ccc2[nH]ccc2c1` here?
**A.** inactive

**Q.** For `CCCCCCCC(=O)OCC(COC(=O)CCCCCCC)OC(=O)CCCCCCC`, which Potency [1] is on record?
**A.** inactive

**Q.** Which results are given for `COc1cc(C(=O)NCCCCCC(=O)O)cc(OC)c1OC`?
**A.** Potency [3]: inactive; outcome [2]: inactive; Potency [1]: inactive

**Q.** For `O=S1(=O)OC(c2ccc(O)cc2)(c2ccc(O)cc2)c2ccccc21`, which Potency [1] is on record?
**A.** inactive

**Q.** For `CN1C(=O)CC(c2ccccc2)C1=O` (stereo not drawn), which Potency [1] is on record?
**A.** inactive

**Q.** With `CC(=O)Nc1ccc(OCCOCCOc2ccc(NC(C)=O)cc2)cc1` as the compound, how does the Potency [1] read?
**A.** inactive

**Q.** With `CN1C[C@@H]2C[C@H]1CN2c1cc2c(cc1F)c(=O)c(C(=O)O)cn2C1CC1` as the compound, how does the Potency (Furin (Homo sapiens)) read?
**A.** 9.41 µM (active)

**Q.** And the Potency [4]?
**A.** 16.7 µM (active)

**Q.** And the Potency [5]?
**A.** 16.7 µM (active)

**Q.** And the Potency [1]?
**A.** 8.82 µM (active)

**Q.** What about the Potency [6] of the same compound?
**A.** inactive

**Q.** For `CN/C(=C\[N+](=O)[O-])NCCSCc1csc(CN(C)C)n1`, which Potency [1] is on record?
**A.** inactive

**Q.** Which Potency (Furin (Homo sapiens)) does the source give for `O=C(O)[C@@H]1[C@H]2C[C@H]3c4[nH]c5ccccc5c4CCN3C[C@@H]2CC[C@@H]1O` here?
**A.** 21.5 µM (active)

**Q.** What about the Potency [5] of the same compound?
**A.** inactive

**Q.** What about the Potency [6] of the same compound?
**A.** 12.4 µM (active)

**Q.** For `Cc1cc(C)nc(NS(=O)(=O)c2ccc(N)cc2)n1`, which Potency [1] is on record?
**A.** inactive

**Q.** With `Cc1cccc(C)c1NC(=O)CC12CCCN1CCC2` as the compound, how does the Potency [1] read?
**A.** inactive

**Q.** With `CCOC(=O)OC(C)OC(=O)[C@@H]1N2C(=O)[C@@H](NC(=O)[C@H](N)c3ccccc3)[C@H]2SC1(C)C` (stereo partly drawn) as the compound, how does the Potency [1] read?
**A.** inactive

**Q.** With `Nc1c2c(nc3c1CCC3)CCCC2` as the compound, how does the Potency [1] read?
**A.** inactive

**Q.** For `C/C(=C(\CCO)SS/C(CCO)=C(\C)N(C=O)Cc1cnc(C)nc1N)N(C=O)Cc1cnc(C)nc1N`, which Potency [1] is on record?
**A.** inactive

**Q.** Which Potency [1] does the source give for `O=C(O)c1ccccc1C(=O)Nc1ccc(S(=O)(=O)Nc2nccs2)cc1` here?
**A.** inactive

**Q.** Which Potency [1] does the source give for `CC1(C)S[C@@H]2[C@H](N=CN3CCCCCC3)C(=O)N2[C@H]1C(=O)O` here?
**A.** inactive

**Q.** With `Cc1cc(-n2nc3ccc(Cl)cc3n2)c(O)c(C(C)(C)C)c1` as the compound, how does the Potency [1] read?
**A.** inactive

**Q.** For `Cc1ncc(CO)c(CN)c1O`, which Potency [1] is on record?
**A.** inactive

**Q.** For `O=C1C(c2[nH]c3ccccc3c2O)=Nc2ccccc21`, which Potency [1] is on record?
**A.** inactive

**Q.** With `O=C1c2ccccc2S(=O)(=O)N1CCCCN1CCN(c2ncccn2)CC1` as the compound, how does the Potency [1] read?
**A.** inactive

**Q.** With `O=C(NCCCN1CCOCC1)c1ccc(Cl)cc1` as the compound, how does the Potency [1] read?
**A.** inactive

**Q.** With `CC(C)(C)C(=O)OCOC(=O)[C@@H]1N2C(=O)[C@@H](NC(=O)[C@H](N)c3ccccc3)[C@H]2SC1(C)C` as the compound, how does the Potency [1] read?
**A.** inactive

**Q.** With `CC(=O)NCc1c(I)c(NC(C)=O)c(I)c(C(=O)O)c1I` as the compound, how does the Potency [1] read?
**A.** inactive

**Q.** Which Potency [1] does the source give for `CC[C@H](C)[C@H](N)C(=O)O` here?
**A.** inactive

**Q.** With `CCc1cccc(CC)c1NC(=O)CN(CC(=O)O)CC(=O)O` as the compound, how does the Potency [1] read?
**A.** inactive

**Q.** For `CC(=O)OC[C@H]1O[C@@](COC(C)=O)(O[C@H]2O[C@H](COC(C)=O)[C@@H](OC(C)=O)[C@H](OC(C)=O)[C@H]2OC(C)=O)[C@@H](OC(C)=O)[C@@H]1OC(C)=O`, which Potency [1] is on record?
**A.** inactive

**Q.** For `CCCCC1(COC(=O)CCC(=O)O)C(=O)N(c2ccccc2)N(c2ccccc2)C1=O`, which Potency [1] is on record?
**A.** inactive

**Q.** With `CNc1c2c(nn1C)CCCC2` as the compound, how does the Potency [1] read?
**A.** inactive

**Q.** Which Potency [1] does the source give for `CC(=O)Nc1ccc(C(=O)O)cc1` here?
**A.** inactive

**Q.** Which Potency [1] does the source give for `COCC(=O)Nc1c(I)c(C(=O)NCC(O)CO)c(I)c(C(=O)N(C)CC(O)CO)c1I` (stereo not drawn) here?
**A.** inactive

**Q.** For `O=C(CN1CCNCC1)NC1CCCCC1`, which Potency [1] is on record?
**A.** inactive

**Q.** Which Potency [1] does the source give for `Nc1ncnc2c1ncn2[C@@H]1O[C@H](COP(=O)(O)O)[C@@H](O)[C@H]1O` here?
**A.** inactive

**Q.** With `Cc1c(C)c2c(c(C)c1OC(=O)c1cccnc1)CC[C@@](C)(CCC[C@H](C)CCC[C@H](C)CCCC(C)C)O2` as the compound, how does the Potency [1] read?
**A.** inactive

**Q.** With `Cc1cccc(Nc2ccccc2C(=O)O)c1C` as the compound, how does the Potency [1] read?
**A.** inactive

**Q.** For `CC(C)CCCC(C)CCCC(C)CCCCC(C)CCCC(C)CCCC(C)C` (stereo not drawn), which Potency [1] is on record?
**A.** inactive

**Q.** With `Cc1ccsc1C(=CCCN1CCC[C@@H](C(=O)O)C1)c1sccc1C` as the compound, how does the Potency [1] read?
**A.** inactive

**Q.** Which Potency [1] does the source give for `O=c1[nH]c(=O)c2ccccc2o1` here?
**A.** inactive

**Q.** For `CCCNC(C)(C)COC(=O)c1ccccc1`, which Potency [1] is on record?
**A.** inactive
